Laboratory results published in PubChem BioAssay (NCI).
About 83,000 compounds went through this panel and 20% of them were active in at least one assay; those are over-represented in the sample as a whole.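 Plates (96-well) were seeded with cells, treated with compound at one concentration, and incubated for 48 hours before percent growth was determined.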 Unmarked numbers belong to inactive results. Calls of active or inactive are those of the source. Rule for the calls: active = growth percent below 10; inactive = the rest.

What was measured:
Experiment in all cases: NCI-60 one-dose screen, 48 h (100 = growth as untreated, 0 = no growth, -100 = all killed)
Conditions in all cases: 10 µM unless noted
[1] = test system: DU-145 prostate
[2] = test system: K-562 leukemia
[3] = test system: MALME-3M melanoma
[4] = test system: MDA-MB-231 breast
[5] = test system: RXF 393 renal
[6] = test system: SF-268 CNS
[7] = test system: SF-295 CNS
[8] = test system: SF-539 CNS
[9] = test system: UACC-257 melanoma
[10] = test system: M14 melanoma
[11] = test system: HT29 colon
[12] = test system: SNB-75 CNS
[13] = test system: SNB-19 CNS
[14] = test system: PC-3 prostate
[15] = test system: SK-MEL-5 melanoma
[16] = test system: UACC-62 melanoma
[17] = test system: LOX IMVI melanoma
[18] = test system: SK-MEL-28 melanoma
[19] = test system: HCT-15 colon
[20] = test system: U251 CNS

SMILES | growth [1] | growth [2] | growth [3] | growth [4] | growth [5] | growth [6] | growth [7] | growth [8] | growth [9] | growth [10] [%] | growth [11] | growth [12] | growth [13] | growth [14] | growth [15] | growth [16] | growth [17] | growth [18] | growth [19] | growth [20]
N#CCCc1ccccc1 | 119% | 108% | 113% | 107% | 114% | 106% | 108% | 96.2% | 95% | 106 | 104% | 86.3% | 97.7% | 108% | 99.6% | 97.2% | 102% | 108% | – | –
CC1(C)N=C(N)N=C(N)N1c1ccc(CCC(=O)Nc2ccc(S(=O)(=O)F)cc2)cc1 | 28.1% | 12.9% | 47% | 76.4% | 47.3% | 25.1% | 40.3% | 28.7% | 41.1% | 35.9 | 9.44% (active) | 51.8% | 55% | 20.2% | – | 26.2% | 15.8% | – | – | –
N#CCC(=O)c1ccccc1 | 98.5% | 84.5% | 102% | 104% | 108% | 94.1% | 101% | 111% | – | 111 | 110% | 84.3% | 111% | 95.2% | 104% | 107% | 103% | – | 99.8% | 101%
C=CC1CN2CCC1CC2C(O)c1ccnc2ccccc12 (stereo unspecified) | 111% | 231% | 140% | 125% | – | 120% | 121% | 121% | 158% | 133 | 115% | 124% | 124% | – | – | – | 117% | 133% | 116% | 115%
N#CC(C#N)=C(C#N)C#N | 110% | 108% | 108% | 106% | 111% | 96% | – | 93.7% | 97.8% | 102 | 110% | 87.7% | 102% | – | 102% | 101% | 52.3% | 105% | 97.9% | –
CC(=O)Cc1ccc2c(c1)OCO2 | 111% | 116% | 116% | 89.1% | 115% | 98.3% | 109% | 95.4% | 104% | 105 | 98.6% | 117% | 98.8% | 106% | – | 103% | 100% | 130% | – | –
Cc1ccccc1-n1c(/C=C\c2ccccn2)nc2ccccc2c1=O | 21.3% | 23.8% | 59.5% | 77.1% | 7.42% (active) | 61.7% | 74.4% | 82.8% | 81.8% | 64.9 | 79.7% | 44.9% | 87.9% | 56.5% | – | 64.5% | – | 83.2% | – | –
COc1cc(-c2ccc(N)c(OC)c2)ccc1N | 103% | 138% | 78.1% | 103% | – | 103% | 104% | 110% | 134% | 113 | 97.5% | 76.9% | 102% | 105% | – | – | 88.9% | 111% | 110% | 99.2%
Nc1nc(=S)nc(N)[nH]1 | 113% | 103% | 102% | 92.1% | 101% | 93.3% | 95.9% | 97.1% | 87.2% | 89.5 | 104% | – | 97.2% | – | 103% | – | – | – | – | 97%
CC1OC(=O)C(C(C)C)NC(=O)C(C(C)C)OC(=O)C(C(C)C)NC(=O)C(C)OC(=O)C(C(C)C)NC(=O)C(C(C)C)OC(=O)C(C(C)C)NC(=O)C(C)OC(=O)C(C(C)C)NC(=O)C(C(C)C)OC(=O)C(C(C)C)NC1=O (stereo unspecified) | -60.2% (active) | -38.2% (active) | 9.37% (active) | -67.9% (active) | -63.1% (active) | 5.42% (active) | -27.1% (active) | -91.4% (active) | -53.5% (active) | – | -32.3% (active) | -18.5% (active) | -17% (active) | -49.8% (active) | -74.5% (active) | 5.04% (active) | -26.4% (active) | -28.8% (active) | -3.27% (active) | -41.9% (active)
CCCC(C)SP(=S)(SC(C)CCC)SC(C)CCC (stereo unspecified) | 108% | 112% | 87.6% | 113% | 95.5% | 104% | 101% | 103% | – | 94.4 | 100% | 106% | 108% | 99.8% | 91.9% | 101% | 93.6% | 107% | 103% | 103%
C[N+]1(C)CCCC1c1cccnc1 (stereo unspecified) | 110% | 99.3% | 92.1% | 109% | 102% | 108% | 100% | 107% | 96.9% | 97.5 | 102% | 98% | 105% | – | 95.4% | 102% | 100% | 114% | – | 94%
COc1ccn(C)c(=O)c1C#N | 106% | 105% | 106% | 90.7% | 107% | 94.3% | 101% | – | 87% | 102 | 78.8% | 114% | 109% | 94.7% | 98% | 95.9% | 97% | 106% | 101% | 92%
O=S(=O)(c1ccc(O)cc1)c1ccccc1O | 111% | 98% | 113% | 98.9% | 117% | 97.3% | 112% | 103% | 111% | – | 112% | 96.7% | 104% | – | 102% | 98.2% | – | 105% | 108% | –
COc1ccc2c(c1)C1(C)CCN(C)CC(C1)C2O (stereo unspecified) | 104% | 99.9% | 93.3% | 113% | 97% | 100% | – | 97.2% | 97% | 98.1 | 98.5% | 84.2% | 103% | 88.6% | 99.5% | 108% | 98.4% | 108% | 97.6% | 99.3%
COC(=O)C1=CO[C@@H](C)[C@@H]2CN3CCc4c([nH]c5cc(OC)ccc45)[C@@H]3C[C@H]12 | 104% | 97.6% | – | 97.2% | 115% | 98.6% | 117% | 104% | 95.7% | 103 | 103% | 76.9% | 95.2% | 93.9% | 98.2% | 78.3% | 94.6% | – | 97.6% | 103%
COC(=O)CCP(CCC(=O)OC)c1ccccc1 | 110% | 111% | – | 117% | 108% | 103% | 99.4% | 101% | 99.7% | 101 | 106% | 89.5% | 119% | 99.9% | 103% | 97.9% | 100% | 103% | 106% | 99.3%
